TRPML1 agonist = qHTS for Agonists of the Human Mucolipin Transient Receptor Potential 1 (TRPML1); hit rate 0.12% among 410,000; activation, % (test concentration not listed); Mucolipin-1 (Homo sapiens), Q9GZU1; TRPML1-expressing cells, Ca2+ dye fluorescence, FDSS; in the data active = activation above about 50%; inconclusive = mostly about 30% to 49%
Target sequence (Q9GZU1 whole entry, looked up): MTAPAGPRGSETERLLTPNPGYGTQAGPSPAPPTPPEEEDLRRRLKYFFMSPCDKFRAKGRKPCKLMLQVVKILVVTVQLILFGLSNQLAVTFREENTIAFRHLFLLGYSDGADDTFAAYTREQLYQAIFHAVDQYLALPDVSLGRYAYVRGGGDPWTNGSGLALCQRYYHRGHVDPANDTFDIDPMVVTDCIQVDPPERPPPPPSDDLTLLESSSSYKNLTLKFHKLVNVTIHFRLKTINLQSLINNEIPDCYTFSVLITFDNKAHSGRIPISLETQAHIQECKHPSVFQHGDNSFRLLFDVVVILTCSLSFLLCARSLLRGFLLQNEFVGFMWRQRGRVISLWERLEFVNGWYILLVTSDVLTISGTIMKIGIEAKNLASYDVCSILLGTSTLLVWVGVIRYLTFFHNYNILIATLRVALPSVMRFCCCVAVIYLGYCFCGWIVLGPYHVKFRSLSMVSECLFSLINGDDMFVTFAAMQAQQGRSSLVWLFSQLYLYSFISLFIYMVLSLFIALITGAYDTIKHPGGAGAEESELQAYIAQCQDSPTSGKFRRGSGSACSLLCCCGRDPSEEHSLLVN
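Tetracycline-induced TRPML1-DL cells are seeded and incubated overnight before loading with a no-wash Ca2+ dye and quencher. Agonist activity is taken from the 110 s fluorescence read following compound pin-transfer on an FDSS, before EC80 54-4 challenge.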
TRPML1 inh = qHTS for Inhibitors of the Human Mucolipin Transient Receptor Potential 1 (TRPML1); Mucolipin-1 (Homo sapiens), Q9GZU1; TRPML1-inducible cells, Ca2+ dye fluorescence, FDSS; hits give low values; inhibition of EC80 agonist-evoked calcium signal; activity change, negative = inhibition, % (concentration not given with the values); hit rate 0.02% among 390,000; AID 624415, 2012; in the data active = activity change below about -50%; inconclusive = between about -30% and that limit;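 also: stimulus is agonist 54-4 at its EC80 concentration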
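TRPML1-DL cells, Tet-induced overnight (~16 h, 37 °C) at 1,500 cells/well, were loaded with Ca8 no-wash dye plus quencher for 45-90 min at room temperature. Compounds were pinned during FDSS kinetic reading; agonist 54-4 at EC80 (4 uM final) then added.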
GLP-1R inv ag = qHTS of GLP-1 Receptor Inverse Agonists (Inhibition Mode); HEK293 GLP-1R CRE-luciferase, luminescence, 24 h; GLP-1R form is constitutively active; Glucagon-like peptide 1 receptor (Homo sapiens), P43220; Potency, µM (series often up to 38.3 µM), usual class: inhibitors; hit rate 1.6% among 410,000; also: nearly all actives have a fitted effect of over 55% in size
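Constitutively active GLP-1R drives a cAMP-responsive luciferase in stably transfected HEK293 cells; test compounds are added after overnight (12 h) attachment and left 24 hr, and signal loss in luminescence marks inhibition.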
GLP1R ag = qHTS of GLP-1 Receptor Agonists | Glucagon-like peptide 1 receptor (Homo sapiens), P43220 | HEK293 GLP-1R CRE-luciferase, luminescence, 4-6 h; cells express a hypersensitive GLP-1R form | Potency, µM (doses to about 45.6 µM), hits mostly activators | hit rate 0.007% among 380,000 | AID 624172, 2012
GLP1R cytotox = qHTS of GLP-1 Receptor Inverse Agonists: Cytotox Screen | HEK293 cAMP-luciferase reporter cells, luminescence, 24 h | hit rate 0.13% among 410,000 | Potency, µM (highest dose often 38.3 µM), actives largely listed as inhibitors | AID 624418, 2012;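 also: loss of luciferase light is scored as toxicity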
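Seeding density was 200 cells/uL; after overnight-length (12 h) culture, 23 nL compounds went on for 24 h at 37 °C. Readout used a luciferase detection reagent, luminescence taken after 12 min at room temperature.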
Each line names hits and unclear results; the compound was inactive in the other large screens. Compounds with a hit are over-represented: about 1.8% of the library has one in this group of screens. Unless noted, calls follow the shape of the dose curve; as a rule, active = well fitted curve in the direction sought with a large enough effect; inconclusive = small, poorly fitted or top-dose-only effect, or another doubt; inactive = no such curve, though single readings can be large; an effect the other way counts as inactive or inconclusive.

CCC(=O)NC(=S)Nc1cccc(Cl)c1N1CCCC1	GLP-1R inv ag 5.62µM, GLP1R cytotox inconclusive
O=[N+]([O-])c1cccc(-c2nc(-c3ccccc3)c(-c3cccs3)[nH]2)c1	none
Cc1ccc(C2N=C(Nc3nc4ccccc4o3)NC3=C2C(=O)CC(C)(C)C3)cc1 (configuration not stated)	none (no result: TRPML1 inh, GLP-1R inv ag, GLP1R ag, GLP1R cytotox)
CCOC(=O)/C(=N/Nc1ccc(OC)cc1)N1CCCc2ccccc21	GLP-1R inv ag 4.5µM
Cc1ccc(-c2ccc(/C=N/c3ncn[nH]3)o2)cc1Cl	GLP-1R inv ag 8.9µM, GLP1R cytotox inconclusive
COc1ccc(C(=O)N/N=C/c2ccc(OC)c(CN3CCCc4ccccc43)c2)cc1	GLP-1R inv ag 10µM
COc1cccc(CNC(=O)CSc2ncc3c(n2)-c2cc(Cl)ccc2N(C)S3(=O)=O)c1	none (no result: GLP1R ag)
COc1ccc2c(Sc3ccc(Cl)cc3)c(C(=O)N3CCC(C)CC3)[nH]c2c1	GLP-1R inv ag inconclusive (no result: GLP1R ag)
C=CCOc1cccc(/C=C2\C(=O)N(Cc3ccc(C)cc3)C(C)=C2C(=O)OC)c1	GLP-1R inv ag 4.5µM
CN=C1c2cc3cc(OC)ccc3n2CCN1Cc1ccccc1	GLP-1R inv ag 5µM
CN(C)c1ccc(NS(=O)(=O)c2cc(Cl)ccc2Cl)cc1	GLP-1R inv ag inconclusive, GLP1R cytotox inconclusive
COc1cccc(-c2cc(NC=O)c3ncc(-c4ccc(OC)c(OC)c4)n3c2)c1	GLP-1R inv ag inconclusive, GLP1R ag inconclusive (no result: TRPML1 inh)
COc1ccc(NC(=O)CN(C)C(=O)c2cn(-c3ccccc3)nc2-c2cccs2)cc1	GLP-1R inv ag 11µM
O=C(C[N+]12CCCc3cccc(c31)CCC2)c1ccccc1	none (no result: TRPML1 inh, GLP-1R inv ag, GLP1R ag, GLP1R cytotox)
O=C(COc1ccc(F)cc1Br)Nc1ccccc1N1CCOCC1	TRPML1 agonist 70.9, GLP-1R inv ag inconclusive
O=C(NCC1(c2ccccc2)CCCC1)c1ccccc1	GLP-1R inv ag inconclusive
CCN(CC)S(=O)(=O)c1cccc(NC(=O)CCNC(=O)NC23CC4CC(CC(C4)C2)C3)c1	GLP-1R inv ag 10µM
Cc1ccc(C(C)NC(=S)NCc2ccc(F)cc2)cc1C (configuration not stated)	GLP-1R inv ag 8.91µM
Cc1c(C(=O)NCCSCc2cccc(C(F)(F)F)c2)cnn1-c1ccc(Cl)cc1	GLP-1R inv ag 5.01µM
O=C(CNC(=O)C1COc2ccccc2O1)N/N=C\c1ccc(Br)cc1 (configuration not stated)	GLP-1R inv ag 10µM
O=C(Nc1cccc(Cl)c1)N1CCN2C(=O)c3ccccc3C12c1ccccc1 (configuration not stated)	GLP-1R inv ag 8.91µM, GLP1R cytotox inconclusive
CC(C)(CN1CCCC1)NS(=O)(=O)c1ccc(Cl)cc1	none
CCC(C)C(C(=O)OCC[N+](C)(CC)CC)c1ccccc1 (configuration not stated)	none (no result: TRPML1 agonist, TRPML1 inh, GLP-1R inv ag, GLP1R cytotox)
COc1ccc(-c2cn3c(C)c(C(=O)N4CCCc5ccccc54)sc3n2)cc1	GLP-1R inv ag 8.9µM
C=CCn1c(COc2ccccc2)nnc1SC(C)C(=O)N/N=C/c1cc(Cl)ccc1O (configuration not stated)	GLP-1R inv ag 8.9µM
CCOC(=O)c1c(NC(=O)C(C)NCc2ccco2)sc2c1CCC(C)C2 (configuration not stated)	GLP-1R inv ag 3.98µM, GLP1R cytotox inconclusive
O=C(Nc1ccccc1)Nc1cc(Cl)cc(Cl)c1	GLP-1R inv ag 2.8µM, GLP1R cytotox inconclusive
COc1ccc(CCN(C)CC(O)COc2c(C)ccc(C)c2C)cc1OC (configuration not stated)	GLP-1R inv ag inconclusive (no result: TRPML1 agonist, TRPML1 inh)
CCn1c2ccccc2c2cc(CN3CCN(Cc4cc(OC)ccc4O)CC3)ccc21	GLP-1R inv ag inconclusive
CC(C)(C)c1ccc(Cn2cnc3c(cnn3C(C)(C)C)c2=O)cc1	none (no result: GLP-1R inv ag, GLP1R ag, GLP1R cytotox)
O=C(CSc1nc2ccccc2o1)Nc1nc2c(s1)CCCC2	GLP-1R inv ag 2.51µM
Cc1ccc(OCC(=O)NCC2(N3CCOCC3)CCCCC2)cc1C	GLP-1R inv ag inconclusive (no result: GLP1R ag)
CC(=O)C1=C(c2ccccc2)N(C(C)=O)n2c(nnc2C2CCCCC2)S1	GLP-1R inv ag 13µM (no result: GLP1R ag)
CCCOCc1cc(CN2CCN(c3ccccc3OC)CC2)c(O)c2ncccc12	GLP-1R inv ag inconclusive, GLP1R cytotox inconclusive (no result: GLP1R ag)
Cc1ccc2onc(CC(=O)Nc3ccc(C(C)C)cc3)c2c1	none (no result: GLP1R ag)
CCOC(=O)c1cc(-c2ccccc2)n(-c2cccc(C(=O)Nc3ccc(OCC)cc3)c2)c1C	GLP-1R inv ag 5.01µM (no result: GLP1R ag)
CCN(CC)C(=O)c1ccc2nc(-c3ccccc3)c(-c3ccccc3)nc2c1	GLP-1R inv ag 5µM
OCCCn1c(CCCNc2nc(-c3cccc(Br)c3)cs2)nc2cc(Cl)c(N3CCCCC3)cc21	GLP-1R inv ag 10µM
O=C(c1ccc2c(=O)n3c(nc2c1)CCCCC3)N1CCN(c2ccc(Cl)cc2)CC1	GLP-1R inv ag 7.1µM
CCOC(=O)c1cc(-c2ccccc2)n(CCC(=O)NCCc2ccccc2)c1C	GLP-1R inv ag inconclusive (no result: GLP1R ag)
CCCCOc1ccc(C(=O)NCC(=O)N2CC(C)OC(C)C2)cc1 (configuration not stated)	none
CC(=O)N1CCCc2cc(S(=O)(=O)N(C)CC(=O)Nc3cccc(C)c3C)ccc21	none (no result: GLP1R ag)
O=C(N/N=C/c1ccc[nH]1)c1sc2ccccc2c1Cl	GLP-1R inv ag 10µM, GLP1R cytotox inconclusive
NC(C(=O)O)C(O)c1ccc(O)c(O)c1 (configuration not stated)	none (no result: TRPML1 agonist, TRPML1 inh, GLP-1R inv ag, GLP1R cytotox)
Cc1cccc(N2CCN(C(=O)Cn3c(=O)c4cccn4c4ccc(F)cc43)CC2C)c1 (configuration not stated)	none (no result: GLP1R ag)
O=C(/C=C/c1ccc(C(F)(F)F)cc1)OC(C(=O)NC1CC1)c1ccccc1 (configuration not stated)	none (no result: TRPML1 inh, GLP-1R inv ag, GLP1R ag, GLP1R cytotox)
COc1ccc(/C=C2\SC(=S)N(CCC(=O)Nc3ccc(O)cc3)C2=O)cc1	none
CCOc1ccc(CNC(=O)c2cc3cc(S(=O)(=O)N4CCCCC4)ccc3n2C)cc1	none (no result: GLP1R ag)
CCC(C)(C)c1ccc(Oc2ccc(N)cc2)cc1	GLP-1R inv ag 2.8µM
COc1cc2nc(N3CCOCC3)nc(NC3CCN(C)CC3)c2cc1OC	none (no result: TRPML1 inh, GLP-1R inv ag, GLP1R ag, GLP1R cytotox)
CN(C)CCNC(=O)c1coc(=O)c(Br)c1	none
Cc1ccc2c(c1)N(C(=O)Nc1cccc3c1CCCC3)CC(C)O2 (configuration not stated)	GLP-1R inv ag 10µM (no result: GLP1R ag)

Bioassay records: PubChem, National Center for Advancing Translational Sciences (NCATS)
